# Of roughly 7,900 targets only a part is listed; those with a hit were picked by preference. About 0.6% of all pairs of compound and target were hits. Unmarked numbers belong to inactive results.
# Columns and labels:
# Experiment in all cases: log2 fold change, soluble protein after heating vs DMSO (PISA); higher = thermal stabilisation; K562 cells, 10 uM, 30 min; active = over 0.2 and 3.5 SD of the protein, either way, in both replicates (recomputed)
# [1] = compound: NC(=O)Nc1cc(-c2cccc(F)c2)sc1C(=O)N[C@H]1CCCNC1
# In short: (§1)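 K562 cells at 2×10^6 cells/mL were treated with 10 μM compound for 30 min. Aliquots were heated for 3 min across 48°C-58°C, pooled, and extracted in PBS with 0.5% NP-40 at 4°C; soluble protein was the supernatant after 21,000xg for 90 min. Soluble protein was quantified by TMTpro 16plex LC-MS/MS with channel sums equalised, and reported as log2 fold change in thermal stability against DMSO controls, with values from duplicates.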
# [2] = compound: NC(=O)c1cnc(N[C@@H]2CCCC[C@@H]2N)nc1Nc1cccc(-n2nccn2)c1
# In short: as §1
# [3] = compound: NC1(c2ccc(-c3nc4ccn5c(=O)[nH]nc5c4cc3-c3ccccc3)cc2)CCC1
# In short: as §1
# [4] = compound: NCC(=O)Nc1ccc(-n2nc(C(F)(F)F)cc2-c2ccc3c(ccc4ccccc43)c2)cc1
# In short: as §1
# entinostat = compound: Nc1ccccc1NC(=O)c1ccc(CNC(=O)OCc2cccnc2)cc1 [entinostat]
# In short: as §1
# vorinostat = compound: O=C(CCCCCCC(=O)Nc1ccccc1)NO [vorinostat]
# In short: as §1
# citarinostat = compound: O=C(CCCCCCNC(=O)c1cnc(N(c2ccccc2)c2ccccc2Cl)nc1)NO [citarinostat]
# In short: as §1
# silmitasertib = compound: O=C(O)c1ccc2c(c1)nc(Nc1cccc(Cl)c1)c1ccncc12 [silmitasertib]
# In short: as §1
# [5] = compound: O=C1NC(=O)C(c2cnc3ccccn23)=C1c1cn2c3c(cc(F)cc13)CN(C(=O)N1CCCCC1)CC2
# In short: as §1
# [6] = compound: c1cc(OCCN2CCCCC2)cc(-c2n[nH]c3ccc(-c4nnc[nH]4)cc23)c1
# In short: as §1
# Chain of UniProt Q92621 (Q92621 whole entry, looked up): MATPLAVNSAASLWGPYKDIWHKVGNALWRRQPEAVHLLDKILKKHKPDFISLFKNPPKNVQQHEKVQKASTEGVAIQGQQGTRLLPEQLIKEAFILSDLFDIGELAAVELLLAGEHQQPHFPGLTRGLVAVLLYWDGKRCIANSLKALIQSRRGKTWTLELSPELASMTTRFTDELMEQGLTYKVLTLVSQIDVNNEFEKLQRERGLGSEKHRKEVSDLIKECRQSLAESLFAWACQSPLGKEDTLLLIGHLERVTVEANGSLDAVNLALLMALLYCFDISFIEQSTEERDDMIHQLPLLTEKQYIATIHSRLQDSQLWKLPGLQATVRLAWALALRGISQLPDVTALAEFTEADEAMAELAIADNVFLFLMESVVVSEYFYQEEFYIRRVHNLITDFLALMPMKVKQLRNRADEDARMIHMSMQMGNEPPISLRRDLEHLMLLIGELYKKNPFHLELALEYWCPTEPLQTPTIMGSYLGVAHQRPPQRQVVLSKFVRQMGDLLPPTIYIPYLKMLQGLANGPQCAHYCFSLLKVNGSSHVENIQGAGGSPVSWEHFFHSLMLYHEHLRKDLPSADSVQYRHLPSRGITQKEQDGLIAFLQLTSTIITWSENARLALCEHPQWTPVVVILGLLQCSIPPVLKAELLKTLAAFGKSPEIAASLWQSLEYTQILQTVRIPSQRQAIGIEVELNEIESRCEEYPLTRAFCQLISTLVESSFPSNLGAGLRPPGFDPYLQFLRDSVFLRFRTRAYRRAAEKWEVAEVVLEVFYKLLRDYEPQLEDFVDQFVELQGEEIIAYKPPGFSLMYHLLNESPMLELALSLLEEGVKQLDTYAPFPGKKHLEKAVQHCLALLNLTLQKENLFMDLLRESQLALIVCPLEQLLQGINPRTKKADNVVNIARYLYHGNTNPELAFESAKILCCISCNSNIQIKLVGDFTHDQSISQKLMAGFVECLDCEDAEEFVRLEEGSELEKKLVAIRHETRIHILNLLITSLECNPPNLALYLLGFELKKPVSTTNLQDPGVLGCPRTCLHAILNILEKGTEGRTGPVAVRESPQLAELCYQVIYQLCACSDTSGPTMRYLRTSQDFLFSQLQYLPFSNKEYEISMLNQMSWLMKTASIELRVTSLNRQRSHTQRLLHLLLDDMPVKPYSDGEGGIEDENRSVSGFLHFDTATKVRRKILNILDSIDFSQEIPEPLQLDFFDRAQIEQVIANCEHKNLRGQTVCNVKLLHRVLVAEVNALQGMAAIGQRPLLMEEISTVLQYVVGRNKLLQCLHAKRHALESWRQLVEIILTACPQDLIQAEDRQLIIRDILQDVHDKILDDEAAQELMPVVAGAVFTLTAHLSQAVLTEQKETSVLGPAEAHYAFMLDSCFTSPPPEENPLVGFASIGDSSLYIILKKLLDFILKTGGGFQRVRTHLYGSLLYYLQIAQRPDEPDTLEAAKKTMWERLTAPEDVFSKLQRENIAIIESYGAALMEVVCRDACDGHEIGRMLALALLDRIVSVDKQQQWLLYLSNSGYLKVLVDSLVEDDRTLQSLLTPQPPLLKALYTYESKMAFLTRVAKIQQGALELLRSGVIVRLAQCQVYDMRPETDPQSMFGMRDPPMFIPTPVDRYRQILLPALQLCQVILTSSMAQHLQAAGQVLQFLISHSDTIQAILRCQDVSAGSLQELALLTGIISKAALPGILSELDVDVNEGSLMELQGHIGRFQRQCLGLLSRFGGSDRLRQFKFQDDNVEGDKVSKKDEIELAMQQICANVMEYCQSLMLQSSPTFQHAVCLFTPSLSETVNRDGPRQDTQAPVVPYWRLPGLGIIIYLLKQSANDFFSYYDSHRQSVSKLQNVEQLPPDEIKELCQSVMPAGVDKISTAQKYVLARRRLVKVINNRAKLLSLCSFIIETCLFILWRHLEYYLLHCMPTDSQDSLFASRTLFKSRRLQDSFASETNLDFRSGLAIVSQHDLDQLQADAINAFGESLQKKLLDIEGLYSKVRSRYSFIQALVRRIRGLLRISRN
# Chain of UniProt P51948 (P51948 whole entry, looked up): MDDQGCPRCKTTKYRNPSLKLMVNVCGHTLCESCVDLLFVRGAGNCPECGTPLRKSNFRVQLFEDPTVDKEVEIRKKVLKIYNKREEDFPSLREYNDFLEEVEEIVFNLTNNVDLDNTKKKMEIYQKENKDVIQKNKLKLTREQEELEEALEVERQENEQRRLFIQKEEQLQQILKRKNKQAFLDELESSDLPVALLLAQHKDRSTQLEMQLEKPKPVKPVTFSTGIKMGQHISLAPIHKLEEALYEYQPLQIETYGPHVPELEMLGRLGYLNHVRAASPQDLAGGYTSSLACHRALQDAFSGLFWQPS
# Chain of UniProt Q13952 (Q13952 whole entry, looked up): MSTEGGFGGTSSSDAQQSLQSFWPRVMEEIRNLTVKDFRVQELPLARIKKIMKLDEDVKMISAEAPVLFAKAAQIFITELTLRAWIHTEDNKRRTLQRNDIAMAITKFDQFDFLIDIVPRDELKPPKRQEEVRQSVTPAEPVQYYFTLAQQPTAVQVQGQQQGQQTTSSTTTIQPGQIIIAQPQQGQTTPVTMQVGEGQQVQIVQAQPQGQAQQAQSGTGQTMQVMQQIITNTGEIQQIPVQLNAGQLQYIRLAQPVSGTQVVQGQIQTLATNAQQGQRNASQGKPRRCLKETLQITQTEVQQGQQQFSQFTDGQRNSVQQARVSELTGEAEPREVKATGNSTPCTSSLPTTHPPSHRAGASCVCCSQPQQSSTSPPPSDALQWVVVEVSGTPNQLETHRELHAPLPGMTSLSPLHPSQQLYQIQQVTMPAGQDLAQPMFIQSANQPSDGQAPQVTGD
# Chain of UniProt O95169 (O95169 whole entry, looked up): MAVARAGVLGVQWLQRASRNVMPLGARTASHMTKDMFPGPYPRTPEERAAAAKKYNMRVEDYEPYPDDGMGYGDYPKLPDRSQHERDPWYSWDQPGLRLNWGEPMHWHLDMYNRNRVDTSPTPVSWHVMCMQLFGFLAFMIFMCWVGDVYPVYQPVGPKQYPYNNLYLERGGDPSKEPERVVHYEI
# Chain of UniProt P68402 (P68402 whole entry, looked up): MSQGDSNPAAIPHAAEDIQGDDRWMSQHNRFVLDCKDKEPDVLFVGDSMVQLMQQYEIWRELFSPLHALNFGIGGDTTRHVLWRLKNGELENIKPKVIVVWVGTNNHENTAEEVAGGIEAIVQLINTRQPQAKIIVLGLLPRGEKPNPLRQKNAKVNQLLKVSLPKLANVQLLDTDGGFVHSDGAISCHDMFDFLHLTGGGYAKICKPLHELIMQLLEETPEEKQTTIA
# Chain of UniProt O14524 (O14524 whole entry, looked up): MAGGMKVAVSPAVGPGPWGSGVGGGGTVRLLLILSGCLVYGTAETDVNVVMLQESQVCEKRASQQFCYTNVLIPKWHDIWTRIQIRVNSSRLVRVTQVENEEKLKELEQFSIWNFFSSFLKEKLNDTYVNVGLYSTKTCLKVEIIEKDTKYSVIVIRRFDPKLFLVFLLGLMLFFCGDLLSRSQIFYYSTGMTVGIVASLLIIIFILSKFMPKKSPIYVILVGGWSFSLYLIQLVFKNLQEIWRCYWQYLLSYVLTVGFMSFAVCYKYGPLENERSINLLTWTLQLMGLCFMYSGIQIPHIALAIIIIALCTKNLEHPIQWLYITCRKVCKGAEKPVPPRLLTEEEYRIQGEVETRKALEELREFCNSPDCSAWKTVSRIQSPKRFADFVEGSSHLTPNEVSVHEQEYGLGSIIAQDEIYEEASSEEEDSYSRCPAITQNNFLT
# Chain of UniProt Q9NZT2 (Q9NZT2 whole entry, looked up): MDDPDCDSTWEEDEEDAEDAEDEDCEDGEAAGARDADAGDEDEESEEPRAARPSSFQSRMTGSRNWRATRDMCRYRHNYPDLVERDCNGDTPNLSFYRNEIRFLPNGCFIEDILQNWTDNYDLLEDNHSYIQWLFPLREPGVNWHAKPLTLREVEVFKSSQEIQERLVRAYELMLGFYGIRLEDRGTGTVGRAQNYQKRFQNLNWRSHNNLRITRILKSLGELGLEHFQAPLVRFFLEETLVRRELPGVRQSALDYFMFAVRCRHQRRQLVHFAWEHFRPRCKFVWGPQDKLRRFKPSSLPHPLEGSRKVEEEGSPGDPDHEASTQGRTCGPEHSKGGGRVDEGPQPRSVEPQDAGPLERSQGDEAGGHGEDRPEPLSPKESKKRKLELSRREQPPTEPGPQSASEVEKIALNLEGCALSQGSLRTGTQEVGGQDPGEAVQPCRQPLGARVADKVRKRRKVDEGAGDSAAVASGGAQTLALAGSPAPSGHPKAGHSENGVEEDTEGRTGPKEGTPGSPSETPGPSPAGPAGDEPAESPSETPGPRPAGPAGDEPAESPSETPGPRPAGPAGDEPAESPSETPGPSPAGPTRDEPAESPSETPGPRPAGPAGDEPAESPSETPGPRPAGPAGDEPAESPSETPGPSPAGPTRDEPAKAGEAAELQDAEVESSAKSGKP
# Chain of UniProt P84157 (P84157 whole entry, looked up): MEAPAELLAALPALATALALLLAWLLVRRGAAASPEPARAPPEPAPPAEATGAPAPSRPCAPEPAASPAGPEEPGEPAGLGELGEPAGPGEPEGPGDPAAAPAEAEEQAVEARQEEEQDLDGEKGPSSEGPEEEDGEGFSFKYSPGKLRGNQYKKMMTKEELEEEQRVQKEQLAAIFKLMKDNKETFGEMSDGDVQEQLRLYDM
# Chain of UniProt Q9BV86 (Q9BV86 whole entry, looked up): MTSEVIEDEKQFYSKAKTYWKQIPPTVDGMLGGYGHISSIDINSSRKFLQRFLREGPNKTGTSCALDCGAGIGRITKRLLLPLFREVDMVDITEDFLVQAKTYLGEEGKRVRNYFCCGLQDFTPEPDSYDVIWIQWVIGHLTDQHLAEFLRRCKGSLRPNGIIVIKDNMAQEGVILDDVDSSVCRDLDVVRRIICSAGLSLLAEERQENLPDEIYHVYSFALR
# Chain of UniProt O43181 (O43181 whole entry, looked up): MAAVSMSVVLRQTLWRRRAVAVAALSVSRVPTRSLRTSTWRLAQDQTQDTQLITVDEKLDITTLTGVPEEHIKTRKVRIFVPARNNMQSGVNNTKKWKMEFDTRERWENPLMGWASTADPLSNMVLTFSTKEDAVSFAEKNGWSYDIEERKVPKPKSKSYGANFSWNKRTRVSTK
Target,log2 fold change [1],log2 fold change [2],log2 fold change [3],log2 fold change [4],log2 fold change (entinostat),log2 fold change (vorinostat),log2 fold change (citarinostat),log2 fold change (silmitasertib),log2 fold change [5],log2 fold change [6]
MTHFD1 (UniProt P11586),-0.028,-0.011,0.094,-0.028,0.024,0.05,0.051,-0.039,-0.042,-0.021
NUDT16 (UniProt Q96DE0),0.02,0.08,-0.01,0.205 (active),0,-0.069,0.018,0.016,-0.106,0.034
NTMT1 (UniProt Q9BV86),-0.035,0.027,0.077,-0.002,0.024,-0.089,-0.069,-0.028,-0.029,
MKRN2 (UniProt Q9H000),-0.007,0,0.094,-0.044,0.104,0.228,0.042,0.047,0.052,-0.129
OXSR1 (UniProt O95747),-0.014,-0.048,-0.151,-0.064,0.031,0.042,0.045,-0.071,-0.007,0.018
NMD3 (UniProt Q96D46),-0.159,-0.034,-0.098,-0.037,-0.001,0,0.085,-0.048,-0.071,-0.047
NR2C2AP isoform 2 (UniProt Q86WQ0),-0.082,-0.131,-0.05,-0.094,-0.02,-0.027,0.079,0.062,-0.092,-0.035
"MTHFD1, A0A384N5Y3",-0.048,-0.033,0.17,-0.077,-0.059,0.013,0.024,-0.091,-0.056,0.041
NCL (UniProt P19338),0.015,0.024,0.331,0.156,-0.093,-0.018,-0.105,0.2,0.147,-0.171
NFATC2IP (UniProt Q8NCF5),-0.016,-0.017,-0.087,-0.011,0.035,0.078,0.075,-0.017,0.02,-0.011
NOSIP (UniProt Q9Y314),0,-0.004,-0.095,-0.121,0.16,0.163,0.136,0.082,-0.095,0.019
NUP205 (UniProt Q92621),-0.042,-0.023,-0.075,-0.1,0.017,0.041,0.101,0.058,-0.073,-0.069
NCAPD2 (UniProt Q15021),-0.109,-0.075,-0.149,-0.045,0.084,0.058,0.078,0.135,0.014,-0.002
NFYC (UniProt Q13952),0.008,-0.079,-0.054,-0.027,-0.034,-0.057,-0.002,0.024,-0.058,-0.044
MRPS16 (UniProt Q9Y3D3),0.026,-0.04,-0.079,-0.05,0.075,0.133,0.057,-0.063,-0.016,-0.036
"NA, A0A096LPI6",0.03,0.04,-0.012,0.016,-0.006,-0.02,0.022,0.024,-0.043,-0.015
MRPS27 isoform 2 (UniProt Q92552),0.067,-0.015,-0.105,-0.007,0.011,0.104,0.08,-0.04,0.049,-0.012
MIS12 (UniProt Q9H081),0.016,-0.084,-0.079,-0.101,0.027,0.123,0.014,0.016,0.02,-0.081
MSH3 (UniProt P20585),-0.175,-0.001,-0.126,-0.007,-0.032,-0.017,0.031,0.034,-0.069,-0.019
NSDHL (UniProt Q15738),-0.14,-0.061,0.11,-0.033,-0.018,-0.04,0.023,-0.023,-0.027,0.02

Target,log2 fold change [1],log2 fold change [2],log2 fold change [3],log2 fold change [4],log2 fold change (entinostat),log2 fold change (vorinostat),log2 fold change (citarinostat),log2 fold change (silmitasertib),log2 fold change [5],log2 fold change [6]
MRPL47 (UniProt Q9HD33),0.024,0.058,0.039,0.057,0.028,-0.195,-0.087,-0.021,-0.011,0.336
NCAPH (UniProt Q15003),-0.086,-0.036,-0.092,-0.043,0.038,0.029,0.029,0.098,0,-0.009
NMT1 (UniProt P30419),-0.006,-0.043,-0.052,-0.129,0.008,0.031,-0.012,-0.015,0.022,-0.52 (active)
NUMB (UniProt P49757),-0.088,-0.022,-0.002,-0.003,-0.041,0.037,0.009,0.007,-0.097,-0.032
NPEPPS (UniProt P55786),-0.02,-0.035,-0.046,-0.041,-0.007,0.076,0.048,-0.038,-0.003,-0.03
NOB1 (UniProt Q9ULX3),-0.032,0.002,-0.041,-0.021,0.047,0.093,-0.003,-0.096,0.062,0.038
MSH2 (UniProt P43246),-0.069,-0.06,-0.109,-0.138,0.074,0.032,0.089,0.037,-0.091,-0.003
NACC1 (UniProt Q96RE7),0.099,-0.082,-0.173,-0.075,0.062,0.148,0.235,-0.027,-0.257,-0.057
ORC3 isoform 2 (UniProt Q9UBD5),0.018,-0.09,-0.093,-0.142,-0.004,0.236,0.023,0.058,0.008,-0.188
MNAT1 (UniProt P51948),-0.055,-0.039,0.005,-0.058,-0.028,-0.003,0.078,-0.015,-0.047,-0.036
MRPS2 (UniProt Q9Y399),0.105,-0.079,-0.102,0.062,0.034,0.096,0.001,-0.103,-0.021,-0.01
MRPS33 (UniProt Q9Y291),0.019,0.02,-0.032,0.046,0,0.035,0.039,-0.066,0.016,-0.052
MON1B (UniProt Q7L1V2),0.015,-0.045,-0.312 (active),-0.053,-0.018,-0.001,0.056,0.032,0.052,-0.081
MYL12B (UniProt O14950),0.09,0.084,-0.013,0.055,0.029,-0.004,0.045,-0.037,-0.042,0.026
MRPS15 (UniProt P82914),0.039,0.06,-0.057,0.119,0.072,0.077,0.028,-0.114,0.085,-0.031
NDUFB8 (UniProt O95169),0.028,0.083,-0.008,0.02,0.113,-0.075,-0.016,0.004,-0.172,-0.036
NIPSNAP2 (UniProt O75323),-0.084,-0.047,-0.004,-0.033,0.027,-0.016,-0.021,-0.039,-0.179,0.023
NFATC3 (UniProt Q12968),-0.15,-0.137,0.034,0.007,0.107,0.045,-0.101,0.118,-0.267,-0.225
MSTO1 (UniProt Q9BUK6),0.013,0.015,-0.144,-0.059,-0.005,0.053,0.08,-0.015,-0.045,0.017
NDUFS4 (UniProt O43181),-0.015,0.026,0.005,0.053,-0.095,-0.058,-0.069,0.03,0.007,-0.039

Target,log2 fold change [1],log2 fold change [2],log2 fold change [3],log2 fold change [4],log2 fold change (entinostat),log2 fold change (vorinostat),log2 fold change (citarinostat),log2 fold change (silmitasertib),log2 fold change [5],log2 fold change [6]
NAPG (UniProt Q99747),-0.027,-0.087,-0.085,-0.094,0.102,0.117,0.075,0.032,-0.029,-0.017
OGFR (UniProt Q9NZT2),0.049,-0.198,0.015,0.068,-0.02,0.096,0.121,0.003,-0.019,-0.092
NEMP1 (UniProt O14524),-0.007,-0.204,-0.078,-0.181,0.028,0.078,0.026,-0.019,-0.029,-0.113
NUP160 (UniProt Q12769),0.031,-0.058,-0.066,-0.062,0.008,0.05,0.018,0.075,0.021,-0.09
NCKAP1 isoform 2 (UniProt Q9Y2A7),0.066,-0.009,-0.12,-0.025,0.024,0.063,0.015,-0.029,-0.055,0.046
NUP107 (UniProt P57740),-0.009,-0.022,0.056,-0.032,-0.039,0.416,0.016,0.085,0.045,-0.109
MRPS35 (UniProt P82673),0.035,-0.07,-0.082,0.012,-0.027,0.088,-0.011,-0.119,-0.033,-0.03
MRPS10 (UniProt P82664),-0.014,0.004,-0.052,0.011,-0.033,0.057,0.07,-0.048,0,-0.08
OXSM (UniProt Q9NWU1),0.016,0.068,-0.026,0.049,-0.019,-0.028,0.037,-0.04,-0.011,-0.015
MSH6 (UniProt P52701),-0.033,-0.091,-0.213,-0.191,0.229,0.273,0.347,0.14,-0.169,0.097
NCOR1 (UniProt O75376),0.096,-0.057,-0.005,-0.072,0.007,-0.059,-0.028,0.001,-0.044,-0.024
NISCH (UniProt Q9Y2I1),-0.052,-0.293,-0.354,-0.168,0.101,0.09,0.023,0.065,0.081,-0.147
MRPS12 (UniProt O15235),0.207,-0.053,-0.005,0.221,-0.017,0.038,0.01,-0.007,0.101,-0.056
NHLRC2 (UniProt Q8NBF2),-0.077,-0.02,-0.171,-0.065,0.009,0.02,-0.007,0.009,-0.063,-0.015
MRPS26 (UniProt Q9BYN8),-0.067,-0.022,-0.088,0.092,0.022,0.171,-0.04,-0.044,-0.039,0
NECTIN2 isoform 2 (UniProt Q92692),0.072,0.171,-0.194,0.031,-0.032,0.087,0.108,-0.039,-0.495,0.09
MRPS25 (UniProt P82663),-0.031,0.046,0.04,0.04,0.021,-0.036,0.073,-0.053,0.062,-0.074
PAFAH1B2 (UniProt P68402),0.015,0.049,-0.037,-0.025,0.045,-0.088,0.021,0.106,-0.048,-0.097
MXRA7 (UniProt P84157),-0.097,0.037,0.037,-0.302 (active),0.008,0.003,-0.006,0.028,-0.013,0.061
